In PubChem BioAssay AID1259415 (National Center for Advancing Translational Sciences (NCATS), 2018):
In all, about 410,000 compounds went through this assay and about 18,000 (4.4%) were called active. Roughly 7% stayed inconclusive and do not appear here. The entries come from a sample that favours actives as a whole. A number with no mark means an inactive call. Rule as the data show it: active = activity change below about -60%; inconclusive = no clear call, values can overlap the other calls; inactive = above about -39%.

assay: qHTS Assay for inhibitors of the human cytomegalovirus (HCMV); conditions: HFF cells, HCMV-luciferase reporter, 72 h; at 57.5 µM; active compounds read low
In short: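 Steps: HFFs plated, 16 h 37C; compounds added; HCMV-luciferase added to MOI 1 PFU/cell; 72 h 37C; OneGlo reagent, 5 min room temperature; luminescence read, normalized to controls.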
% is scaled to controls: 0 for no effect and ±100 for the full control effect.

SMILES | activity change, negative = inhibition
Cc1cc(C)cc(NC(=O)CCS(=O)(=O)c2cc3c4c(c2)CCN4C(=O)CC3)c1 | -0.0143%
O=[N+]([O-])c1cc(S(=O)(=O)Nc2cccc(Cl)c2)ccc1N=Nc1c(O)[nH]c2ccccc12 | -78.2% (active)
Cn1c(=O)c2c(ncn2CC(=O)Nc2cccc(C(F)(F)F)c2)n(C)c1=O | 2.82%
COc1ccc(C2=NC3(CCCCC3)N(CC(=O)Nc3ccc(C(C)C)cc3)C2=O)cc1 | -14.7%
Cc1cc(C)c(NC(=O)CN2C(=O)c3cccnc3Oc3ccc(Cl)cc32)c(C)c1 | 0%
COc1ccc(CCNCc2c(C(=O)O)c(C)n(Cc3cccc(C)c3)c2C)cc1OC | -1.54%
Cc1ccc(-n2c(C)nnc2SCC(=O)NC2CC2)cc1 | 17.2%
COc1ccccc1C(=O)NCCC(=O)N(C)Cc1cccnc1 | 0%
CC1CCCC(C)N1C(=O)CN1CCN(c2nc(-c3ccc(F)cc3)cs2)CC1 (stereo unspecified) | -63.2% (active)
CC1CC(C)CN(S(=O)(=O)c2cccc(C(=O)N3C(=O)c4cccc(N)c4C3=O)c2)C1 (stereo unspecified) | 4.25%
Cc1cc(C(=O)OCC(=O)c2c(N)n(C)c(=O)n(C)c2=O)c(C)o1 | -20.6%
Cc1ccc2c(=O)c(C(=O)c3ccc(Cl)cc3)cn(CC(=O)NC3CCCCC3)c2n1 | -0.369%
CCOc1ccc(CCNC(=O)c2c(C)oc3ncn(C)c(=O)c23)cc1 | -13.7%
CCOc1cc2[nH]c(=S)n(CCN3CCCCC3C)c(=O)c2cc1OCC (stereo unspecified) | 0.001%
CC(=O)c1cc(-c2ccccc2)[nH]c1N1CCCC1 | 30.4%
COc1ccc(-c2csc(NC3OC(=O)c4ccccc43)n2)cc1 (stereo unspecified) | -107% (active)
CC(C)(C)c1cc(C(=O)NN)n(Cc2ccc(Cl)cc2Cl)n1 | -79.4% (active)
COc1ccccc1/C=C/C1=NC(=C\N(C)C)/C(=O)O1 | 64.2%
COc1ccc(C)cc1NC(=O)CSc1nnc2ccc(-c3ccccn3)nn12 | -16.1%
CCC1CCCCN1C(=O)Cn1c(=O)n(CCCCCC(=O)NCc2ccccc2)c(=O)c2sccc21 (stereo unspecified) | -18.6%
O=C(/C=C/c1cccc([N+](=O)[O-])c1)NCCSCc1ccco1 | -19.7%
CCN(CC)c1nn2c(=O)c(C(=O)NCCc3ccccc3)cnc2s1 | 3.6%
CCc1ccccc1NC(=O)Cn1c(=O)n(CC2CCC(C(=O)NCCc3ccccc3)CC2)c(=O)c2ccccc21 (stereo unspecified) | 17.8%
CSc1ncnc2c1ncn2CC(=O)C1CCC2C3CCC4=CC(=O)CCC4(C)C3CCC12C (stereo unspecified) | -83% (active)

SMILES | activity change, negative = inhibition
Cc1ccccc1S(=O)(=O)N[C@H]1CC[C@@]23CCCN2C(=O)CCC[C@H]3[C@H]1C | -19.4%
COc1ccc(-c2n[nH]c3c2CN(C(=O)c2ccc(F)cc2)CC3)cc1 | 0%
Cc1ccc(N(CC(=O)NC2CCCCC2)C(=O)CCCC(=O)Nc2ccccn2)c(C)c1 | 0.377%
Cc1ccc(NC(=O)c2ccc3[nH]c(C)cc(=O)c3c2)c(C)c1 | -8.34%
O=C(CCn1c(=O)c2ccccc2n(Cc2ccc(Cl)cc2)c1=O)NCc1ccc2c(c1)OCO2 | 10.1%
Cc1ccc2c(c1)N(S(=O)(=O)c1cc(-c3cc(C)no3)ccc1C)CCO2 | -81.3% (active)
O=C(CSc1ncnc2sccc12)NC1CCS(=O)(=O)C1 (stereo unspecified) | -22.5%
N#Cc1nc(COc2ccc(-c3ccccc3)cc2)oc1NCc1cccnc1 | -63.4% (active)
CC(C)(C(=O)Nc1ccccc1)n1cc(NC(=O)c2cc(F)cc(F)c2)cn1 | 9.36%
CCCN1C(=O)C(O)(CC(=O)c2ccc(CC)cc2)c2cc(Br)ccc21 (stereo unspecified) | -70.2% (active)
CCCn1c2ccccc2c2cnn(CC(=O)NCCCOC(C)C)c(=O)c21 | -18.7%
CCOCCC(=O)Nc1ccc2c(c1)c(=O)n(C)n2-c1ccc2ccccc2c1 | -74.6% (active)
CCC(C)NCCOCCOc1ccc(Br)cc1C (stereo unspecified) | -37.4%
CC1CC(C)CN(CC(=O)Nc2ccc(S(N)(=O)=O)cc2)C1 (stereo unspecified) | -88.1% (active)
O=C1CCC[C@H]2[C@@H](Cc3ccccc3)[C@@H](NS(=O)(=O)c3ccc([N+](=O)[O-])cc3[N+](=O)[O-])CC[C@]23CCCN13 | -34.8%
COc1ccccc1OC(C)C(=O)Nc1ccc(S(=O)(=O)Nc2nccs2)cc1 (stereo unspecified) | -71.4% (active)
COc1cccc(NC(=O)COc2cccnc2[N+](=O)[O-])c1 | 9.93%
NNC(=O)c1cnn(-c2ccccc2)c1C(F)(F)F | 6.26%
CC1C(c2ccccc2)=[N+]([O-])C2(CCCC2)N1O (stereo unspecified) | 21.7%
COc1ccc(C)cc1N(CC(=O)NC(C)c1ccccc1)S(C)(=O)=O (stereo unspecified) | -5.84%
Cc1ccc(C)c(OCC(=O)Nc2sc3c(c2C#N)CCCC3)c1C | -17.4%
Cc1occc1C(=O)NC1CCCN(Cc2ccc(CC(C)C)cc2)C1 (stereo unspecified) | -69.3% (active)
CC(=O)c1ccc(NC(=O)c2sc3nc4n(c(=O)c3c2C)CCCCC4)cc1 | 23.1%
Cc1cccn2c(=O)c3cc(C#N)c(=NC(=O)c4cccnc4)n(CC4CCCO4)c3nc12 (stereo unspecified) | 2.74%

SMILES | activity change, negative = inhibition
O=C(COC(=O)c1ccccc1C(=O)N1CCN(c2ccccc2)CC1)NCc1ccccc1 | -62.6% (active)
O=C(NC1CCCCC1)C1CC(=O)N(CCc2ccccc2)C1 (stereo unspecified) | -109% (active)
Cn1c(C(=O)Nc2cccc(C(F)(F)F)c2)cc2c(=O)n3ccccc3nc21 | 63.8%
CCc1c(Nc2ccccc2C)nc(N)[nH]c1=O | 90.6%
CCOc1ccccc1NC(=O)COc1ccc(S(=O)(=O)N2CCCC2)cc1 | -21%
CC(=O)Oc1cc2c(C(=O)NCCN3CCOCC3)c(C)oc2c2ccccc12 | 55.4%
Cn1ccnc1SCC(=O)Nc1ccc2c(c1)OCCO2 | 147%
COc1ccc(-c2[nH]c3c(c2-c2c(-n4cccc4)n(C)c(=O)n(C)c2=O)c(=O)n(C)c(=O)n3C)cc1 | 12.5%
COc1ccccc1CN1CCC(CNC(=O)c2cnn(-c3ccccc3Cl)c2C2CCN(C(=O)OC(C)(C)C)CC2)CC1 | -7.53%
O=C1CC(Sc2ncn[nH]2)C(=O)N1c1ccccc1 (stereo unspecified) | -11.2%
COc1ccc(Cl)cc1NC(=O)CSc1nc2ccccc2c2nc(-c3ccccc3)nn12 | 11.6%
CNS(=O)(=O)c1ccc(N2CCCC2=O)c([N+](=O)[O-])c1 | -21%
Cc1ccc(OCC(=O)Nc2ccc(C(=O)O)cc2NC(=O)COc2ccc(C)c(C)c2)cc1C | -98.3% (active)
CC(C)(C)c1ccc(S(=O)(=O)N2CCN(C(=O)c3cc(-c4ccc(Br)cc4)n[nH]3)CC2)cc1 | 0%
CCOC(=O)c1ccc(NC(=O)CCS(=O)(=O)c2ccc3c(c2)oc(=O)n3C)cc1 | 0.775%
Cc1ccccc1CS(=O)(=O)CC1Nc2ccc(C(=O)NCc3ccc(Cl)cc3)cc2NC1=O (stereo unspecified) | 2.23%
COc1ccc(C(C)(C)C)cc1NC(=O)CN(C)C1=NS(=O)(=O)c2ccccc21 | 6.84%
Cc1cc2oc(C(=O)N(Cc3ccc(Cl)cc3)Cc3ccco3)c(C)c2cc1Cl | -14.8%
Cc1coc2cc3oc(=O)c(CCC(=O)O)c(C)c3cc12 | -38.4%
COC(=O)C(c1ccccc1)N1CCCCCC1 (stereo unspecified) | -22.2%
CCOc1ccccc1OCCCNCc1ccccc1 | -10.8%
COc1cc(Br)c(-c2sc(Nc3ccccc3)n[n+]2-c2ccccc2)cc1OC | 25.2%
CC(NC(=O)c1ccccc1F)c1cccc2ccccc12 (stereo unspecified) | -5.98%
O=C(COc1ccccc1)N1CCN=C1SCc1cccc(F)c1 | -11.8%

SMILES | activity change, negative = inhibition
Cn1nnnc1SCCNCc1ccc(Cl)c(Cl)c1 | 6.59%
Cc1cc(C)c2sc(NC(=O)c3ccc(S(=O)(=O)N4CCCC4)cc3)nc2c1 | 1.97%
Cc1nc(N)sc1-c1ccccc1 | -23.6%
COc1cccc(CNC(=O)[C@@H]2CCCN2C(=O)[C@@H]2CCCN2C(=O)c2ccccc2)c1 | -2.63%
CC(Sc1nnc2c(n1)C1CCC2(C)C1(C)C)C(=O)Nc1ccccc1 (stereo unspecified) | -60.9% (active)
C/C(=N/NC(=O)CC(=O)N/N=C(\C)c1ccc([N+](=O)[O-])cc1)c1ccc([N+](=O)[O-])cc1 | -9.56%
COc1ccccc1NC1=NC(c2ccc(Cl)cc2)N=C(N)N1 (stereo unspecified) | -75.4% (active)
COc1cc(C2C(C(=O)OCCC#N)=C(C)NC3=C2S(=O)(=O)c2ccccc23)cc(OC)c1OC (stereo unspecified) | 2.51%
COc1ccc(F)c(-c2nc(CN3CCC(c4ccccc4)CC3)c(C)o2)c1 | -14%
Cc1cc(C)c(S(=O)(=O)NN=C2c3ccccc3[C@H]3Cc4csc[n+]4[C@@H]23)c(C)c1 | -27.2%
CCOC(=O)c1ccc(NC(=O)Cn2cc(S(=O)(=O)Cc3ccccc3F)c3ccccc32)cc1 | 0%
CCOc1ccc(CCNC(=O)c2cc3c(=O)n(C)c4ccccc4c3n2C)cc1 | -15.3%
COc1cccc(/C=C2\Sc3ccc(C(=O)NCC4CCCO4)cc3N(C)C2=O)c1 (stereo unspecified) | -14.4%
O=[N+]([O-])c1ccc(C=Nc2ccc(Cl)cc2Cl)s1 | -103% (active)
COc1cc(NC(=O)c2nn(-c3ccc(C)cc3)c(=O)c3c2c2ccccc2n3C)cc(OC)c1OC | 8.56%
CCc1ccc2oc(-c3ccc(C)c(NC(=O)/C=C/c4ccco4)c3)nc2c1 | 34.4%
CCN1N=C(c2ccccc2)CCC1=O | -24.2%
O=C(Nc1ccc2ccccc2c1)/C(=C/c1cccc(Br)c1)NC(=O)c1ccco1 | -64.4% (active)
COc1ccc(-n2nc3c(c2NC(=O)c2ccc(N4C(=O)CCC4=O)cc2)CSC3)cc1 | 0%
CCC(Oc1ccccc1C)C(=O)Nc1ccc(S(=O)(=O)Nc2cc(C)on2)cc1 (stereo unspecified) | 4.11%
CC(C)N(C(=O)Cn1c(SCC(=O)N2CCN(c3ccccc3)CC2)nc2ccccc21)C(C)C | -20.6%
Cc1ccc(C(=O)NNC(=O)OC(C)(C)C)c(Cl)c1 | -10.9%
COc1ccc(NS(=O)(=O)c2ccc(NC(=O)c3ccc(N(C)S(C)(=O)=O)cc3)cc2)cc1 | -94.5% (active)
CC(C)c1ccc(NS(=O)(=O)c2ccc3[nH]cc(C(=O)NC4CCCC4)c(=O)c3c2)cc1 | 9.04%
